# Reference: PubChem BioAssay (NCATS)
# Several values for one entry are separate records, joined by “and”; a condition that tells them apart may be missing. Identical values can stand only once. Results filed as inconclusive are left out. A call without a number means that no potency is given here. Activity calls are given as the source filed them. Unless noted, calls follow the shape of the dose curve; as a rule, active = well fitted curve in the direction sought with a large enough effect; inconclusive = small, poorly fitted or top-dose-only effect, or another doubt; inactive = no such curve, though single readings can be large; an effect the other way counts as inactive or inconclusive.
# Experiments:
# [1] = molecular target: Alpha-galactosidase A (Homo sapiens) (UniProt P06280); assay: Counterscreen for Glucocerebrosidase Inhibitors: qHTS Assay for Human alpha-Galactosidase at pH 4.5 (AID 992)
# Alpha-galactosidase A (Homo sapiens), sequence (P06280 whole entry, looked up): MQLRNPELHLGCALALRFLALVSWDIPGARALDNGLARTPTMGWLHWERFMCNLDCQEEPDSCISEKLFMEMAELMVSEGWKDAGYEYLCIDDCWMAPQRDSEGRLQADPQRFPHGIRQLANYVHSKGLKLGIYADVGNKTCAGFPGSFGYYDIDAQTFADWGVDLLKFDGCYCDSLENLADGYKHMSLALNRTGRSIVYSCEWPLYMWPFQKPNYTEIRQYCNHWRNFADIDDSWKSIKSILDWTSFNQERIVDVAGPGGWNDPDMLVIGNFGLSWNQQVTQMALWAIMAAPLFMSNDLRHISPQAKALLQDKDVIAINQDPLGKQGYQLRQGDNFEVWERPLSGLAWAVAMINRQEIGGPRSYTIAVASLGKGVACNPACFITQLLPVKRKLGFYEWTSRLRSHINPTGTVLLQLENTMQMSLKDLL
# Procedure, shortened: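 Each compound is preincubated briefly with 2 nM enzyme before substrate addition (80 uM); plates then sit 20 min at ambient temperature, are quenched with 1M NaOH/1M glycine, and read fluorometrically.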
# [2] = molecular target: alpha-glucosidase (Oryza sativa, rice) (UniProt Q653V4); assay: Counterscreen for Glucocerebrosidase Inhibitors: qHTS Assay for Rice alpha-Glucosidase at pH 5.0 (AID 997)
# Procedure, shortened: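 Endpoint fluorogenic assay at pH 5.0: compounds (0.7 nM to 77 uM) titrated against 4 nM rice enzyme and 400 uM 4-MU-alpha-glucoside for 20 min at room temperature; NaOH/glycine stop, read ex 365/em 440 nm, Hill-fitted AC50.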
# [3] = qHTS Assay for Lipid Storage Modulators (AID 1519; calls by dose curve); conditions: Drosophila S3 cells, BODIPY lipid droplet/cell ratio, laser cytometry, cells loaded with oleic acid
# Procedure, shortened: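 Cells seeded at 5,000 per well were treated with compounds over a concentration series and loaded with oleic acid (400 uM, as added). Lipid droplet fluorescence (488 nm excitation, 500-530 nm channel) was read by laser-scanning cytometry and normalized to 20 uM Triacsin C.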
# [4] = molecular target: DNA repair nuclease/redox regulator APEX1 (Homo sapiens) (UniProt P27695); assay: qHTS Validation Assay for Inhibitors of the Human Apurinic/apyrimidinic Endonuclease 1 (APE1) (AID 1705;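 also: TAMRA fluorescence gain over two minutes as APE1 cuts a quenched THF abasic duplex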)
# DNA repair nuclease/redox regulator APEX1 (Homo sapiens), sequence (P27695 whole entry, looked up): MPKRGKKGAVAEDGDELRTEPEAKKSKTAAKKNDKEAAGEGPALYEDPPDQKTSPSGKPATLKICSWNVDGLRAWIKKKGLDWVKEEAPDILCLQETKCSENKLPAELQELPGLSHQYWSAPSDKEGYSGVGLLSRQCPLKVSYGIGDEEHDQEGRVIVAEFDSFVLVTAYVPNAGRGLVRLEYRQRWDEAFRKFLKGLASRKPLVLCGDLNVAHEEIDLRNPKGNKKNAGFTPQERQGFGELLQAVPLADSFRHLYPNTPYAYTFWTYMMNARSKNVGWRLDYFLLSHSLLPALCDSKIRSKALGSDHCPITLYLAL
# Procedure, shortened: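 Substrate: 50 nM final fluorophore/quencher THF-abasic duplex. Enzyme preincubated with compounds 15 min, RT. Progress derived from fluorescence difference, third minus first kinetic read.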
# [5] = Counterscreen for APE1 Inhibitors: Fluorescent Dye Displacement Validation Assay (AID 1707)
# Procedure, shortened: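 Loss of Thiazole Orange fluorescence marks promiscuous DNA binders. The dye (250 nM) is mixed with 50 nM abasic-site dsDNA in pH7.5 Tris buffer containing MgCl2, then compounds are added and emission is read once.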
# [6] = qHTS for differential inhibitors of proliferation of Plasmodium falciparum line 7G8 (AID 1815);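 also: parasite growth measured after three days of incubation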; also: potency is read from the fitted curve at half-maximal effect
# [7] = qHTS for differential inhibitors of proliferation of Plasmodium falciparum line GB4 (AID 1816); conditions: Potency: Plasmodium falciparum GB4 proliferation inhibition;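 also: parasite growth measured after 72 h incubation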; also: potency is read from the fitted curve at half-maximal effect
# [8] = qHTS for differential inhibitors of proliferation of Plasmodium falciparum line 3D7 (AID 1876); also: potency is read from the fitted curve at half-maximal effect
# [9] = molecular target: Endonuclease 4 (Escherichia coli (strain K12)) (UniProt P0A6C1); assay: Counterscreen for APE1 Inhibitors: qHTS Validation Assay for Inhibitors of Endonuclease IV (AID 1708)
# Procedure, shortened: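 Conditions: 2 nM enzyme, 50 nM TAMRA/BHQ-2 substrate, pH 7.5 Tris buffer with 2 mM MgCl2, RT. Compound preincubation 15 min; readout three fluorescence reads 60 s apart, third-minus-first.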
# [10] = Validation of Assay for Modulators of Lamin A Splicing (AID 1459; active = well fitted curve in the direction sought with a large enough effect in the signal ratio; the % refers to the signal ratio;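 also: cells exposed to compound for two days before reading; ratio rise marks activators and ratio drop marks inhibitors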)
# Procedure, shortened: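 Dual-reporter HeLa S3 line (lamin A-EGFP minigene, DsRed2) treated with compounds 48 hrs, 0.5% DMSO final. Endpoint: EGFP/DsRed2 total intensity ratio from laser-scanning microplate cytometry.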
# [11] = measured here: cell count channel max response
# [12] = measured here: lipid channel max response
Compound,outcome [1],outcome [2],"activity change, negative = inhibition ([3]; at 25.7 µM (top of the series))","activity change, negative = inhibition ([3]; at 57.5 µM (top of the series))","max response [3, 11]","max response [3, 12]",Potency [4],Potency [5],Potency [6],Potency [7],Potency [8],Potency [9],outcome [10]
CC(C)NC[C@H](O)COc1ccc(CC(N)=O)cc1,inactive,inactive,-3.22% (inactive) and -3.29% (inactive),0.49% (inactive) and -5.77% (inactive),-3.12% [middle of 4 runs],-2.86% [middle of 4 runs],inactive,inactive,inactive,inactive,inactive,–,–
N[C@@H](Cc1c[nH]c2ccccc12)C(=O)O,inactive,inactive,–,1.05% (inactive),61.2%,63.3%,inactive,inactive,11.2 µM (active),–,–,inactive,–
CC(C)NC[C@H](O)COc1cccc2ccccc12,–,–,–,8.19% (inactive),19.6%,29.6%,–,–,–,–,–,–,–
CC(=O)N[C@@H](Cc1c[nH]c2ccccc12)C(=O)OCc1cc(C(F)(F)F)cc(C(F)(F)F)c1,inactive,inactive,–,-1.99% (inactive),-16.3%,-17.3%,–,–,–,inactive,inactive,–,–
CCN1C(=O)C=CC1=O,inactive,inactive,–,0.136% (inactive),-19.7%,-18.9%,inactive,inactive,inactive,inactive,inactive,–,–
O=c1[nH]c2ccccc2c2ccccc12,inactive,inactive,–,1.72% (inactive),17.8%,20.4%,inactive,inactive,–,inactive,inactive,inactive,–
OC[C@H]1O[C@@H](n2cnc3cncnc32)[C@H](O)[C@@H]1O,–,–,–,-4.73% (inactive),0.328%,-1.94%,inactive,inactive,inactive,–,5.01 µM (active),inactive,–
COc1ccc2c(c1)c(CC(=O)O)c(C)n2Cc1ccc(Cl)cc1,inactive,inactive,–,-1.87% (inactive),-35.2%,-34.3%,inactive,inactive,14.1 µM (active),10 µM (active),11.2 µM (active),–,–
NC(=O)CNCCC(c1ccccc1)c1ccccc1,inactive,inactive,–,0.71% (inactive),-14.5%,-14.2%,inactive,inactive,4.47 µM (active),–,–,inactive,–
CCCc1c(OCCCOc2ccc(OCC(=O)O)cc2)ccc(C(C)=O)c1O,inactive,inactive,–,1% (inactive),51.1%,51.4%,inactive,inactive,inactive,inactive,inactive,–,–
CNC(=O)c1cc2c(cn1)[nH]c1ccccc12,inactive,inactive,–,–,–,–,–,inactive,12.6 µM (active),–,–,inactive,inactive
Cc1cccc(C(=O)NCN2CCN(c3ccccc3C#N)CC2)c1,inactive,inactive,–,0.112% (inactive),-23.9%,-22.6%,inactive,inactive,inactive,–,inactive,inactive,–
N[C@H](C(=O)O)c1cc(O)cc(O)c1,–,inactive,–,10.3% (inactive) and 1.43% (inactive) and 0.261% (inactive),7.08% and 3.62% and -19%,19.7% and 15.4% and -15.9%,inactive,inactive,inactive,inactive,inactive,inactive,–
CCCn1c(=O)c2[nH]c(C3CCCC3)nc2n(CCC)c1=O,inactive,inactive,–,7.3% (inactive),9.56%,17.6%,inactive,inactive,–,–,–,–,–
C[N+](C)(C)CC=O,–,inactive,–,-0.649% (inactive),50.2%,40.1%,inactive,inactive,inactive,inactive,inactive,–,–
CCC1(O)CC2CN(CCc3c([nH]c4ccccc34)[C@@](C(=O)OC)(c3cc4c(cc3OC)N(C=O)C3[C@]45CCN4CC=C[C@@](CC)([C@@H](OC(C)=O)[C@]3(O)C(=O)OC)[C@H]45)C2)C1 (some centres not stated),–,–,–,2.35% (inactive),-1.21%,2.17%,inactive,inactive,0.794 µM (active),–,0.0631 µM (active),–,–
CCCCCCCCCCCCCCSCC(=O)O,–,inactive,–,–,–,–,inactive,inactive,inactive,inactive,inactive,inactive,–
NC(N)=N[C@@H](CCC(=O)O)C(=O)O,–,–,–,–,–,–,inactive,inactive,inactive,inactive,inactive,inactive,–
CC(C)(C)NCC(O)COc1cccc2[nH]c(=O)[nH]c12 (configuration not stated),–,–,–,–,–,–,inactive,inactive,inactive,inactive,inactive,inactive,–
O=C1Cc2c([nH]c3ccc(Br)cc23)-c2ccccc2N1,inactive,inactive,–,–,–,–,inactive,inactive,8.91 µM (active),10 µM (active),11.2 µM (active),–,–
Cc1ccccc1/C=C/C1=NCCN1,–,–,–,–,–,–,inactive,inactive,8.91 µM (active),11.2 µM (active),–,–,–
Nc1ncnc2c1ncn2C1CCCC1,inactive,inactive,–,–,–,–,inactive,inactive,inactive,–,–,–,–
COc1ccc2c(c1)CCC1C2CC[C@@]2(C)C1CC[C@@H]2NCCCCCCN1C(=O)C=CC1=O (some centres not stated),–,–,–,–,–,–,inactive,inactive,inactive,inactive,inactive,inactive,–
